Measurements as given in PubChem BioAssay (Tox21).
Records with an inconclusive call do not appear. A call without a number means that no potency is given here. The source made the active and inactive calls. Unless noted, calls follow the shape of the dose curve; as a rule, active = well fitted curve in the direction sought with a large enough effect in the repeat runs; inconclusive = weak or mixed curves; inactive = no such curve, though single readings can be large; an effect the other way counts as inactive or inconclusive.

Key:
[1] = biological target: Estrogen receptor beta (Homo sapiens) (UniProt Q92731); experiment: qHTS assay to identify small molecule agonists of the estrogen receptor beta (ER-beta) signaling pathway (AID 1259377; active = well fitted activation curve with a large enough effect in the signal ratio in the repeat runs, not every such curve was filed as active; the % refers to the signal ratio)
Summary of the method: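 Beta-lactamase reporter readout: fluorescence of LiveBLAzer B/G FRET substrate after 2 h at room temperature, following 16 h compound treatment of ER-beta-UAS-bla HEK293T cells at 37C in 2% charcoal-stripped FBS medium.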

[2] = biological target: Estrogen receptor beta (Homo sapiens) (UniProt Q92731); experiment: qHTS assay to identify small molecule antagonists of the estrogen receptor beta (ER-beta) signaling pathway (AID 1259378; active = well fitted inhibition curve with a large enough effect in the signal ratio in the repeat runs, not every such curve was filed as active; the % refers to the signal ratio; also: potency is read from the fitted curve at half-maximal effect)
Summary of the method: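 Antagonist mode: compounds added to beta-lactamase reporter HEK293T ER-beta-UAS cells stimulated with E2 (1nM final), 16 hr at 37C. LiveBLAzer B/G FRET substrate, 2 hours room temperature, fluorescence read-out.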

[3] = qHTS assay to identify small molecule agonists of the androgen receptor (AR) signaling pathway in the presence of an antagonist - cell viability counter screen (AID 1259379); also: nearly all actives have a fitted effect of over 25% in size; also: potency is read from the fitted curve at half-maximal effect
Summary of the method: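 Each compound was tested at 15 concentrations on MDA-kb2 cells in the presence of 3.0uM nilutamide. Viability was measured by CellTiter-Fluor fluorescence after a 16 hr incubation at 37C in a CO2-free atmosphere.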

[4] = qHTS assay to identify small molecule agonists of the estrogen receptor beta (ER-beta) signaling pathway - cell viability counter screen (AID 1259380); also: nearly all actives have a fitted effect of over 30% in size; also: potency is read from the fitted curve at half-maximal effect
Summary of the method: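 Compounds dissolved in DMSO were pin-transferred onto ER-beta-UAS-bla HEK293T cells that had settled 6 hr, and exposure ran 16 hr at 37C. Following the reporter read, CellTiter-Glo luminescence after 30 min at room temperature indicated cytotoxicity.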

[5] = biological target: Estrogen receptor (Homo sapiens) (UniProt P03372); experiment: qHTS assay to identify small molecule agonists of the estrogen receptor alpha (ER-alpha) signaling pathway in the presence of an antagonist (AID 1259383; calls by dose curve; also: nearly all actives have a fitted effect of over 15% in size; also: potency is read from the fitted curve at half-maximal effect; as to activation: top concentration of the series differs between compounds)
Summary of the method: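 Luminescent ERE-luciferase reporter, VM7Luc4E2 cells (endogenous ER-alpha); 10.0nM ICI-182,780 final; 15-point compound titration; 22hr at 37C; ONE-Glo, 30min RT.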

[6] = qHTS assay to identify small molecule agonists or antagonists of the thyroid stimulating hormone receptor (TSHR) signaling pathway - wild type cell line counter screen (AID 1259384; calls by dose curve)
Summary of the method: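 Counter screen in untransfected Hek293: compounds (15-point titration, triplicate) plus phosphodiesterase inhibitor Ro20-1724 added after 18 h plating; 30 min RT. Intracellular cAMP via competitive d2/cryptate immunoassay, 1 h incubation.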

[7] = biological target: Progesterone receptor (Homo sapiens) (UniProt P06401); experiment: qHTS assay to identify small molecule agonists of the progesterone receptor (PR) signaling pathway (AID 1346784; calls by dose curve; also: nearly all actives have a fitted effect of over 30% in size)
Summary of the method: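 HEK 293T PR-UAS-bla reporter cells, 2% charcoal-stripped FBS; 6 hr settle at 37C/5% CO2, compound (DMSO) 16 hr, LiveBLAzer B/G FRET substrate 2 hr RT, fluorescence intensity read.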

[8] = biological target: Progesterone receptor (Homo sapiens) (UniProt P06401); experiment: qHTS assay to identify small molecule antagonists of the progesterone receptor (PR) signaling pathway (AID 1346795; active = well fitted inhibition curve with a large enough effect in the signal ratio in the repeat runs, not every such curve was filed as active; the % refers to the signal ratio; also: potency is read from the fitted curve at half-maximal effect)
Summary of the method: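 Beta-lactamase reporter, HEK293T PR-UAS-bla line; 2% charcoal-stripped FBS; 6 hr pre-incubation, 37C/5% CO2. Compound + R5020 1 nM final, 16 hr. LiveBLAzer B/G FRET substrate, 2 hr RT; fluorescence intensity read.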

[9] = qHTS assay to identify small molecule antagonists of the progesterone receptor (PR) signaling pathway - cell viability counter screen (AID 1346798); also: series mostly up to about 92 µM; nearly all actives have a fitted effect of over 50% in size
Summary of the method: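 Luminescence readout (CellTiter-Glo, 30 min, RT) of viability in PR-UAS-bla HEK293T cells exposed to compound and R5020 agonist for 16 hr at 37C, 5% CO2; run in the same wells as the beta-lactamase reporter read.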

[10] = qHTS assay to identify small molecule agonists of the progesterone receptor (PR) signaling pathway - cell viability counter screen (AID 1346799; calls by dose curve; also: nearly all actives have a fitted effect of over 45% in size; also: potency is read from the fitted curve at half-maximal effect)
Summary of the method: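 HEK293T PR-UAS-bla, 3,000 cells/well, 2% charcoal-stripped FBS; 6 h settle, compound 16 h at 37C/5% CO2; LiveBLAzer 2 h RT, then CellTiter-Glo 30 min RT, luminescence read.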

[11] = qHTS assay to identify small molecule agonists of the TGF-beta/Smad signaling pathway (AID 1346859; active = well fitted activation curve with a large enough effect in the signal ratio in the repeat runs, not every such curve was filed as active; the % refers to the signal ratio; also: series mostly up to about 77 µM)
Summary of the method: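 Read-out: fluorescence at 460 and 530 nm (405 nm excitation) after a 2 hr room-temperature incubation with beta-lactamase FRET substrate. SBE-bla HEK 293T cells had been treated with test compounds for 5 hr at 37 C.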

[12] = Human pregnane X receptor (PXR) small molecule agonists, qHTS cell viability counter screen (AID 1346977); also: nearly all actives have a fitted effect of over 50% in size; also: potency is read from the fitted curve at half-maximal effect
Summary of the method: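 Fluorescence read-out (CellTiter-Fluor) of viability in PXR-Luc HepG2 cells, multiplexed with the luciferase agonist read. Compounds in DMSO added after 5hr plating; 24hr total exposure at 37C, 5% CO2.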

[13] = qHTS assay to identify small molecule antagonists of the estrogen receptor beta (ER-beta) signaling pathway - cell viability counter screen (AID 1259382); also: nearly all actives have a fitted effect of over 55% in size; also: potency is read from the fitted curve at half-maximal effect
Summary of the method: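 CellTiter-Glo ATP luminescence measured after the LiveBLAzer read in the same wells; ER-beta-UAS-bla HEK293T cells, 16 hr compound treatment with 1nM 17-beta-estradiol agonist at 37C, 5% CO2.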

[14] = biological target: Thyrotropin receptor (Homo sapiens) (UniProt P16473); experiment: qHTS assay to identify small molecule antagonists of the thyroid stimulating hormone receptor (TSHR) signaling pathway (AID 1259385; calls by dose curve; also: nearly all actives have a fitted effect of over 20% in size; also: potency is read from the fitted curve at half-maximal effect)
Summary of the method: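 Antagonist mode: compound-treated TSHR-expressing HEK293 cells were stimulated with 1.5 ng/mL TSH (final) in presence of Ro20-1724 for 30 min at RT. HTRF cAMP detection after 1 h; each compound tested at 15 concentrations, triplicate.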

[15] = qHTS assay to identify small molecule agonists of the estrogen receptor alpha (ER-alpha) signaling pathway in the presence of an antagonist - cell viability counter screen (AID 1259386);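 also: cells exposed to compounds for 22 h at 37 °C before the viability read; nearly all actives have a fitted effect of over 30% in size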; also: potency is read from the fitted curve at half-maximal effect
Summary of the method: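 Using estrogen-depleted VM7Luc4E2 cells, the 15-concentration compound series was applied together with 10.0nM ICI-182,780 and incubated 22hr at 37C/5% CO2. Cell viability was then scored by CellTiter-Fluor.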

[16] = qHTS assay to identify small molecule antagonists of the TGF-beta/Smad signaling pathway - cell viability counter screen (AID 1346824); also: nearly all actives have a fitted effect of over 50% in size; also: potency is read from the fitted curve at half-maximal effect
Summary of the method: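 Cytotoxicity counter-screen run in the same wells as the beta-lactamase Smad reporter read: CellTiter-Glo luminescence after 30 min at room temperature. HEK 293T SBE-bla cells had 5 hr compound exposure at 37 C with TGF-beta1 (0.25 ng/mL stock).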

[17] = qHTS assay to identify small molecule agonists of the TGF-beta/Smad signaling pathway - cell viability counter screen (AID 1346829); also: top concentration of the series differs between compounds; nearly all actives have a fitted effect of over 45% in size
Summary of the method: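 CellTiter-Glo luminescence readout; SBE-bla HEK 293T cells, overnight plating, compound 5 hr at 37 C/5% CO2, then bla substrate 2 hr RT, then CellTiter-Glo 30 min RT.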

[18] = biological target: Thyrotropin-releasing hormone receptor (Homo sapiens) (UniProt P34981); experiment: qHTS assay to identify small molecule antagonists of the thyrotropin-releasing hormone receptor (TRHR) signaling pathway (AID 1346877; active = well fitted inhibition curve with a large enough effect in the repeat runs, not every such curve was filed as active; also: series mostly up to about 51 µM)
Summary of the method: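 Calcium signal in dye-loaded TRHR/HEK293 cells; compounds added 5 min before TRH (1 nM final); fluorescence monitored 3 min at 1 s steps.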

[19] = biological target: Thyrotropin-releasing hormone receptor (Homo sapiens) (UniProt P34981); experiment: qHTS assay to identify small molecule agonists of the thyrotropin-releasing hormone receptor (TRHR) signaling pathway (AID 1346891; calls by dose curve;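 also: HEK293 cells expressing TRHR with calcium dye readout; series mostly up to about 58 µM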)
Summary of the method: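 HEK293/TRHR cells, 1500 per well, 18 h 37 °C; Ca dye 2 h 37 °C; pin-tool compound addition (agonist mode); kinetic fluorescence 3 min, 1 s reads; 15 concentrations, triplicate.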

[20] = biological target: Androgen receptor (Homo sapiens) (UniProt P10275); experiment: qHTS assay to identify small molecule agonists of the androgen receptor (AR) signaling pathway in the presence of an antagonist (AID 1259381; calls by dose curve; also: nearly all actives have a fitted effect of over 15% in size)
Summary of the method: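 Plated MDA-kb2 cells (3,000/well) were pre-incubated 5hr, given nilutamide (3.0uM final) or buffer, then dosed with compounds in DMSO at 15 concentrations. Luciferase activity was quantified by luminescence after 16hr at 37C.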

Chain of Thyrotropin receptor (Homo sapiens) (P16473 whole entry, looked up): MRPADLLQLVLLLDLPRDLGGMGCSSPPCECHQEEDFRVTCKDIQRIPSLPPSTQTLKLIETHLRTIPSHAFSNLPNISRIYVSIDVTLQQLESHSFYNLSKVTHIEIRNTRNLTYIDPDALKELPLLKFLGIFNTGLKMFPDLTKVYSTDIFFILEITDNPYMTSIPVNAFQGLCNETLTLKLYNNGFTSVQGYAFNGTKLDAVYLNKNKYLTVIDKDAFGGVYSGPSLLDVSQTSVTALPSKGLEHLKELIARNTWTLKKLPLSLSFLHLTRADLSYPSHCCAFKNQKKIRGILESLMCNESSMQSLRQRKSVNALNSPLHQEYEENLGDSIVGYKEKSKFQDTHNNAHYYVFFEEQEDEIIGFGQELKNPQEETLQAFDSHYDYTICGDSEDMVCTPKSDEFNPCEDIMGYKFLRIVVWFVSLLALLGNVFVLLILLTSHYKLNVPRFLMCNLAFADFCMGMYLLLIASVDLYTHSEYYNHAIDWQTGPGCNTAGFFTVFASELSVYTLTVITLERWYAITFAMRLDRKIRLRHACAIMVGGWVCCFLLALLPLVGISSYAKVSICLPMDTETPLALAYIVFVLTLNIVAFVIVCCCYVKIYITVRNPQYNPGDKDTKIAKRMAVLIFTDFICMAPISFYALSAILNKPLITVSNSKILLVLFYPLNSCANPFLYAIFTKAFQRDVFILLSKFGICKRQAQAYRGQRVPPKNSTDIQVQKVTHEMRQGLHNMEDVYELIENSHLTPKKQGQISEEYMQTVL
Chain of Estrogen receptor beta (Homo sapiens) (Q92731 whole entry, looked up): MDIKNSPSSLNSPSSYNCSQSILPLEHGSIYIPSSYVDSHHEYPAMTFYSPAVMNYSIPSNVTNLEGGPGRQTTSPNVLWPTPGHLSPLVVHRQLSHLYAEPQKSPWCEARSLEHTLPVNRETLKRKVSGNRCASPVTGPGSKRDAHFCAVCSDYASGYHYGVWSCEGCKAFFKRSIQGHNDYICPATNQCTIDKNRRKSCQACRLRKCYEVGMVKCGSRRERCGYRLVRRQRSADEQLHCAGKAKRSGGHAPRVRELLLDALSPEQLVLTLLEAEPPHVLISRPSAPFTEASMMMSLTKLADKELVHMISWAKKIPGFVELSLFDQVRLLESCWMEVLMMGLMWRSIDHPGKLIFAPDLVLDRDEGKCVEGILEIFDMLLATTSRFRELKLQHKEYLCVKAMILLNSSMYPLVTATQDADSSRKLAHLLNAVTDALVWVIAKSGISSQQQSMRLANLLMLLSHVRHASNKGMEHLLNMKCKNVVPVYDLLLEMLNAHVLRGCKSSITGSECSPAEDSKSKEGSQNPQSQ
Chain of Estrogen receptor (Homo sapiens) (P03372 whole entry, looked up): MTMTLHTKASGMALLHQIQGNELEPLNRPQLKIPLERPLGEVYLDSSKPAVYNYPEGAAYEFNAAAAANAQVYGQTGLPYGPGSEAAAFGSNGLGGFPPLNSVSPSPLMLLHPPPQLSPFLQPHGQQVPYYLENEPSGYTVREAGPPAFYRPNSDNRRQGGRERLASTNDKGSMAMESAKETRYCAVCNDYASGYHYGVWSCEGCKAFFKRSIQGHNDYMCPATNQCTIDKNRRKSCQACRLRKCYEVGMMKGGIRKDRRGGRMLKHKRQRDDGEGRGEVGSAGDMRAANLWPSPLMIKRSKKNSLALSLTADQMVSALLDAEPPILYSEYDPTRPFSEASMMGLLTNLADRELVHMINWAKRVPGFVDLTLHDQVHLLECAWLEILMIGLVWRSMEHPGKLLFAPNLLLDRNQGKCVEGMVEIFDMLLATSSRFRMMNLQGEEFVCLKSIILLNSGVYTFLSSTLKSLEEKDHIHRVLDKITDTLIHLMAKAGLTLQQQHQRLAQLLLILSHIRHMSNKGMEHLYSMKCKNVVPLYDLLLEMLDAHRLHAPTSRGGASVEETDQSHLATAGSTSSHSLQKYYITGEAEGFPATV
Chain of Thyrotropin-releasing hormone receptor (Homo sapiens) (P34981 whole entry, looked up): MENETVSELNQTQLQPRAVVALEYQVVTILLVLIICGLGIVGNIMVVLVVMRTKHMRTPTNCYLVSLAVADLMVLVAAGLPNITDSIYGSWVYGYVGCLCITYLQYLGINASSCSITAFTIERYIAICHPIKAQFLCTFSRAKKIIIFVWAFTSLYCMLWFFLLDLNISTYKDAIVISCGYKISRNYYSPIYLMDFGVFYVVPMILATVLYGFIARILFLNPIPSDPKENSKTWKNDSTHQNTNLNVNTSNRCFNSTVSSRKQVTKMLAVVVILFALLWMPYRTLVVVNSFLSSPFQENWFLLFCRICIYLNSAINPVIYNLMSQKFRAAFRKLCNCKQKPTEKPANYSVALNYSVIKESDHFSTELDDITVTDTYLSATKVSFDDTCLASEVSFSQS
Chain of Progesterone receptor (Homo sapiens) (P06401 whole entry, looked up): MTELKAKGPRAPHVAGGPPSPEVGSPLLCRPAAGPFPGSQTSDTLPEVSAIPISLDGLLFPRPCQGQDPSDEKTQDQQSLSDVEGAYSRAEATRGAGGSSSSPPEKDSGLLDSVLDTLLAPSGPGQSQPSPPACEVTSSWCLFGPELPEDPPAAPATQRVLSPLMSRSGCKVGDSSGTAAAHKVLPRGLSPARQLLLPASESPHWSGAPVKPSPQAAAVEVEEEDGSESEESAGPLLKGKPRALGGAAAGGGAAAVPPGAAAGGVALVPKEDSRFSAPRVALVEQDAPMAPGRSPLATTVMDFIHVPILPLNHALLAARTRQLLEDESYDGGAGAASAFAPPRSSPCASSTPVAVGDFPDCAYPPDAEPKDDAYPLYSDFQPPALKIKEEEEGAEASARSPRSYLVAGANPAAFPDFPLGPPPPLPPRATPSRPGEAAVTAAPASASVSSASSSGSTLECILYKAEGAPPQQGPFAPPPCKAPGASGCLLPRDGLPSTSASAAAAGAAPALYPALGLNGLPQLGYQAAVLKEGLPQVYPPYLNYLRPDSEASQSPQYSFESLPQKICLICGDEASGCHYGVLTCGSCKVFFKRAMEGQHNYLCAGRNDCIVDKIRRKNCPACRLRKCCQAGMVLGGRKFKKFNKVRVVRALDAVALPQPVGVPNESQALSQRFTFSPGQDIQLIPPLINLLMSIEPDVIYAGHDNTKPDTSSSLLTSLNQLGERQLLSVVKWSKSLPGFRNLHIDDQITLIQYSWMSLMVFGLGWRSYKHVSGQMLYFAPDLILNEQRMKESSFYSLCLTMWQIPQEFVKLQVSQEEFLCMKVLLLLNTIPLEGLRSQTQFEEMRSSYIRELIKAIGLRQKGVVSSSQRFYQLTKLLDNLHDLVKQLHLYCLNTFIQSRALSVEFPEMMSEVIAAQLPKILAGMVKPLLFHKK
Chain of Androgen receptor (Homo sapiens) (P10275 whole entry, looked up): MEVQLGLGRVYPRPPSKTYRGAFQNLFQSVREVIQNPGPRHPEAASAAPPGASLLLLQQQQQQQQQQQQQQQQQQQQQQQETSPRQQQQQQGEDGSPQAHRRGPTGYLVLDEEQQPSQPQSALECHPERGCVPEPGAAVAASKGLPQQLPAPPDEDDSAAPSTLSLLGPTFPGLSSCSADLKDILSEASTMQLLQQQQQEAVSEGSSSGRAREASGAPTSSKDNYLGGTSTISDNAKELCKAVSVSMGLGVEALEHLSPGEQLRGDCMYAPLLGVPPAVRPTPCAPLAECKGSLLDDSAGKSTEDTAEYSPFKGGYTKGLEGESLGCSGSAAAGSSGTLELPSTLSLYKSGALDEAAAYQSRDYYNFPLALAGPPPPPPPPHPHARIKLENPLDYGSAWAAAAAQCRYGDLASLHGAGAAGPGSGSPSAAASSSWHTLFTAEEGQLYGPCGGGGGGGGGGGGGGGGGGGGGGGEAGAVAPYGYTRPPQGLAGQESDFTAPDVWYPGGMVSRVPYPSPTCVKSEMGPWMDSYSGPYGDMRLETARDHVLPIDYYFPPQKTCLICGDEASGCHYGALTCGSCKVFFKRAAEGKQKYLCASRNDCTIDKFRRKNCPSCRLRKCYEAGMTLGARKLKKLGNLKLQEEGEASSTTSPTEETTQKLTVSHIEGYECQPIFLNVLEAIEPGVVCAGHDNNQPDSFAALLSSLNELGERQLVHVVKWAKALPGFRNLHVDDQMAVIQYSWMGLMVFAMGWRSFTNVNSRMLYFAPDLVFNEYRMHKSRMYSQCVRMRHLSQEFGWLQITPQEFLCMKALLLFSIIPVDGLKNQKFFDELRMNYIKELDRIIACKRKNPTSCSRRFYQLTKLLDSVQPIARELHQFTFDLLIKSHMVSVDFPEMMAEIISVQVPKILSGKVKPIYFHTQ

| Compound | Potency [1] | Potency [2] | Potency [3] | Potency [4] | Potency [5] | outcome [6] | Potency [7] | Potency [8] | Potency [9] | Potency [10] | outcome [11] | Potency [12] | Potency [13] | Potency [14] | Potency [15] | Potency [16] | Potency [17] | Potency [18] | Potency [19] | Potency [20] |
| --- | --- | --- | --- | --- | --- | --- | --- | --- | --- | --- | --- | --- | --- | --- | --- | --- | --- | --- | --- | --- |
| O=CC(Br)(Br)Br | inactive | inactive | 30.5 µM (active) | 21.6 µM (active) | inactive | inactive | inactive | inactive | inactive | inactive | inactive | 43.1 µM (active) |  |  |  |  |  |  |  |  |
| Cc1cc(C)cc(OP(=O)(Oc2cc(C)cc(C)c2)Oc2cc(C)cc(C)c2)c1 | inactive | inactive | inactive |  | inactive | inactive | inactive |  | inactive |  | inactive | inactive | inactive | inactive | inactive | inactive | inactive |  |  |  |
| O=C1NCN(c2ccccc2)C12CCN(CC1COc3ccccc3O1)CC2 (configuration not stated) | inactive | inactive |  | 11.9 µM (active) | inactive | inactive | inactive | inactive | inactive | inactive | inactive | inactive |  | inactive |  | inactive | inactive | inactive | inactive |  |
| Nc1ccccc1C(=O)OC/C=C/c1ccccc1 | inactive | 48.7 µM (active) | inactive |  | 12.2 µM (active) | inactive |  | 27.4 µM (active) | inactive | inactive | inactive | inactive | inactive | inactive | inactive | inactive | inactive | inactive | inactive |  |
| CC(C)C1CCC(Cc2ccc(Cl)cc2)C1(O)Cn1cncn1 (configuration not stated) | inactive | 24.1 µM (active) | 67.9 µM (active) |  | inactive | inactive |  | 3.4 µM (active) |  |  |  | 48.1 µM (active) | 67.9 µM (active) |  |  | 54.4 µM (active) |  |  | inactive |  |
| Nc1ccc(Cl)cc1C(=O)c1ccccc1 | inactive | 30.6 µM (active) |  |  | inactive | inactive | inactive | 17.2 µM (active) | inactive | inactive | inactive |  |  |  |  | inactive | inactive |  |  |  |
| COc1cccc(C(=O)CCN[C@@H](C)[C@H](O)c2ccccc2)c1 | inactive | inactive |  | inactive |  | inactive | inactive | inactive |  |  | inactive | 29.8 µM (active) | inactive | inactive | inactive | inactive | inactive | inactive | inactive | inactive |
| COc1cccc2c1C(=O)c1c(O)c3c(c(O)c1C2=O)C[C@@](O)(C(=O)CO)CC3OC1CC(N2CCOC(OC)C2)C(O)C(C)O1 (some centres not stated) | inactive | 0.168 µM (active) | 13.3 µM (active) |  | inactive | inactive |  |  |  |  |  | 0.168 µM (active) | inactive |  | 10.6 µM (active) | inactive | inactive |  |  | inactive |
| CCCN(CC)CC1COC2(CCC(C(C)(C)C)CC2)O1 (configuration not stated) | inactive | inactive | inactive |  | inactive | inactive | inactive | inactive |  |  | inactive | inactive | inactive | inactive | inactive | inactive | inactive |  |  |  |
| CC1(c2ccc(Oc3ccccc3)cc2)OC(=O)N(Nc2ccccc2)C1=O (configuration not stated) | inactive | 10.9 µM (active) | 24.5 µM (active) |  | inactive | inactive | inactive |  |  |  | inactive | 27.5 µM (active) | inactive |  | 30.8 µM (active) |  | inactive | inactive | inactive |  |
| CCCCCCCCCCCCCCC(Br)C(=O)O (configuration not stated) | inactive | inactive | inactive |  | inactive |  | inactive | inactive |  |  | inactive | inactive | inactive |  | inactive | inactive | inactive | inactive | inactive |  |
| CC(=O)OC1(c2ccccc2)CCN(CCc2ccccc2)CC1 | inactive | inactive | 70.3 µM (active) |  |  | inactive | inactive | inactive | inactive | inactive | inactive |  | inactive | inactive |  | inactive | inactive | inactive | inactive |  |
| CCCOCC(=Nc1ccc(Cl)cc1C(F)(F)F)n1ccnc1 | inactive | 17.2 µM (active) |  |  |  | inactive |  |  |  |  | inactive | 61.1 µM (active) | 61.1 µM (active) |  |  | inactive | inactive | inactive | inactive |  |
| CC(C)CCCCCOC(=O)c1ccccc1C(=O)OCCCCCC(C)C | inactive | inactive | inactive |  | inactive | inactive | inactive | inactive | inactive | inactive | inactive |  | inactive |  | inactive | inactive | inactive | inactive | inactive |  |
| ClCCN1CCOCC1 | inactive | inactive | inactive |  | inactive | inactive | inactive | inactive | inactive | inactive | inactive | inactive | inactive | inactive | inactive | inactive | inactive | inactive | inactive |  |
| CCc1nn(C)c(C(=O)NCc2ccc(C(C)(C)C)cc2)c1Cl | inactive | 24.3 µM (active) | 0.306 µM (active) | 54.5 µM (active) | inactive | inactive |  |  |  | 54.5 µM (active) | inactive | 10.9 µM (active) |  | 61.1 µM (active) |  | 0.389 µM (active) |  | inactive | inactive |  |
| CCc1cc(C)cc(CC)c1-c1c(OC(=O)C(C)(C)C)n2n(c1=O)CCOCC2 | inactive | inactive |  | inactive | inactive | inactive | inactive | inactive | inactive | inactive | inactive |  | inactive | inactive | 34.4 µM (active) | inactive | inactive | inactive | inactive |  |
